High-throughput results (PubChem BioAssay)
KCNQ2 block: KCNQ2 (rat) channel inhibition | 310,000 tested, 1.1% active | B-score at 10 µM | O88943 | CHO-K1 KCNQ2, FluxOR thallium flux, 20 min; active compounds read low;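 active = fluorescence ratio B-score at most minus 3 library SDs, with starting brightness B-score within 2 library SDs, cut at about -5.5 in these data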
KCNQ2 pot: KCNQ2 (rat) channel potentiation. O88943. CHO-K1 KCNQ2, FluxOR thallium flux fluorescence; active compounds read high. B-score at 10 µM. 310,000 tested, 0.54% active;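 active = fluorescence ratio B-score at least 3 SD of library B-scores, with initial fluorescence B-score within 3 of them, cut at about 5.3 in these data; same plate scores as AID 2156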;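 note: B-score of peak minus minimum over baseline fluorescence ratio after K+ and Tl+ stimulus; positive B-score means potentiation of KCNQ2 with more thallium influx and brighter signal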
Kir21 confirm: confirmation of mouse Kir2.1 potassium channel inhibitors | Tl flux remaining, % of negative control (active compounds read low), % at 10 µM | shares compounds with KCNQ2 pot | 2,300 tested, 41% active | Kir2.1-expressing cells, FluxOR thallium flux fluorescence; active compounds read low;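 active = Primary-screen hit whose thallium flux fell at least 3 control SD below untreated wells in both duplicates, with normal baseline fluorescence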
Target sequence (P35561 whole entry, looked up): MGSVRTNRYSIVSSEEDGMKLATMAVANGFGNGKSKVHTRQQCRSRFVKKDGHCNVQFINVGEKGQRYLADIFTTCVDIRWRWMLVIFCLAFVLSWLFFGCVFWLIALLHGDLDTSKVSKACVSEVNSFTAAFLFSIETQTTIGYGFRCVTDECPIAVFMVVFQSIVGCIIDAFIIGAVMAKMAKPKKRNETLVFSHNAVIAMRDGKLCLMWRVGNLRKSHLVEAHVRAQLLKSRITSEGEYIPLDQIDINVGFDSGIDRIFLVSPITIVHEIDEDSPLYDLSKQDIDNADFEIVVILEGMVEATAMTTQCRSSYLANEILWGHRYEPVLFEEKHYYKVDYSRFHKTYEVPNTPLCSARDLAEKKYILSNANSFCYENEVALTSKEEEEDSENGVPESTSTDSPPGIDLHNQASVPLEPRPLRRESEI
HEK293 Tl flux: parental HEK293 activity in Kir2.1 inhibitor counter-screen. shares compounds with KCNQ2 pot. parental HEK293 cells, FluxOR thallium flux fluorescence; 0% = unstimulated blank wells. FluxOR signal as % of negative control (100 = no effect), % at 10 µM. 2,300 tested, 19% active. AID 2105;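 active = dye signal at least 3 control SD above or below untreated wells in both duplicates, raw fluorescence within 3, either direction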;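 note: percent is based on the flux ratio of peak minus minimum fluorescence over baseline F0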
CHO-K1 Tl ctr: parental CHO-K1 activity in KCNQ2 potentiator counter-screen | activity increase over 3SD of controls, % at 10 µM | shares compounds with KCNQ2 pot | 1,200 tested, 43% active | parental CHO-K1 cells, FluxOR thallium flux fluorescence; zero = vehicle mean+3SD, 100% = vehicle-minus-blank window | AID 2282;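 active = signal rise of at least 3 SD above the untreated control mean, in both duplicate wells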;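 note: counter screen of KCNQ2 potentiator hits so any rise reflects channel-independent effects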
KCNQ1 pot spec: selectivity of KCNQ2 potentiators: effect on human KCNQ1. shares compounds with KCNQ2 pot. CHO KCNQ1 stable, FluxOR thallium flux fluorescence; beyond 3SD, as % of vehicle-control signal. activation over 3SD threshold, % at 10 µM. 1,200 tested, 28% active;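 active = fluorescence ratio rise of at least 3 SD of vehicle wells above their mean, in both replicate wells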
KCNQ2 pot conf: confirmation of rat KCNQ2 potassium channel potentiators. shares compounds with KCNQ2 pot. CHO-KCNQ2 cells, FluxOR thallium flux fluorescence. potentiation, less the hit threshold, % at 10 µM. 1,200 tested, 68% active;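 active = fluorescence ratio rising 3 SD or more over the vehicle control mean in both replicates, plus primary screen hit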;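 note: peak minus minimum thallium fluorescence divided by baseline after K/Tl stimulus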
Kir2-1 sel: tests whether KCNQ2 potentiators also affect mouse Kir2.1; shares compounds with KCNQ2 pot; HEK293 Kir2.1, FluxOR thallium flux fluorescence; activity over 3SD threshold, % at 10 µM; 1,200 tested, 2% active; AID 2345;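 active = fluorescence ratio rise of at least 3 SD above the vehicle-control mean, seen in both replicates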
KCNQ2 W236L pot: potentiates the retigabine-insensitive rat KCNQ2 W236L mutant channel | shares compounds with KCNQ2 pot | CHO KCNQ2-W236L, automated patch clamp current | current increase over 3SD of negative controls (%), active compounds read high, % at 25 µM | 940 tested, 10% active;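 active = current increase at least 3 SD of the untreated controls above them in both duplicate recordings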
Hits are given with their value; - = inactive; . = no result given. The list is not random: actives were taken first. Their share in the collection is about 1.6%.

SMILES | KCNQ2 block | KCNQ2 pot | Kir21 confirm | HEK293 Tl flux | others
Cc1cc2nnc(SCC(=O)NCC(c3ccccc3)N(C)C)n2c2ccccc12 (configuration not stated) | - | - | . | .
S=C(Nc1ccccc1)Nc1nccs1 | - | 6.5 | . | .
COC(=O)c1cc2nc(-c3ccccc3)cc(C)n2n1 | - | - | . | .
COc1ccc(C(=O)Nc2cc(OC)cc(OC)c2)cc1 | - | - | . | .
CCn1c(COc2ccc(=O)n(-c3ccccc3)n2)nnc1SCc1ccc(C)cc1 | - | . | . | .
COc1cccc(CNc2ccc3[nH]c(=O)[nH]c3c2)c1OCc1ccccc1 | - | 7.9 | . | . | CHO-K1 Tl ctr=32;KCNQ1 pot spec=-;KCNQ2 pot conf=-;Kir2-1 sel=-
CCc1cccc(C)c1NC(=O)COC(=O)C1CCN(S(=O)(=O)c2ccccc2)CC1 | - | - | . | .
CC(=O)c1ccc(OCCOc2ccc(Cl)c3cccnc23)cc1 | - | - | . | .
O=C(c1ccco1)N1CCN(c2ncnc3c(-c4ccc(Cl)cc4)nsc23)CC1 | - | - | . | .
CCCCCCCCCCCC(=O)N1CC(=O)NC(=O)C1 | - | - | . | .
O=C(/C=C/c1ccc(F)cc1)Nc1cc(S(=O)(=O)N2CCOCC2)ccc1N1CCCC1 | - | . | . | .
O=C(N/N=C/c1cccs1)c1[nH]ncc1Br | - | 11 | - | - | CHO-K1 Tl ctr=115;KCNQ1 pot spec=-;KCNQ2 pot conf=43;Kir2-1 sel=-;KCNQ2 W236L pot=-
CCc1cccc(C)c1NC(=O)CN1CCN(S(=O)(=O)c2ccc(C(C)(C)C)cc2)CC1 | - | 5.3 | - | - | CHO-K1 Tl ctr=63;KCNQ1 pot spec=-;KCNQ2 pot conf=-;Kir2-1 sel=-
Cc1cccc2sc(NNC(=O)c3cc(=O)c4ccccc4o3)nc12 | - | - | . | .
CCOCc1nnc(NC(=O)C2CC(=O)N(C3CCCC3)C2)s1 (configuration not stated) | - | . | . | .
O=S(=O)(NC1CC1)c1ccc(Cl)cc1F | - | . | . | .
COc1ccc(C(=O)C(c2ccccc2)N2CCOCC2)cc1 (configuration not stated) | - | - | . | .
CCOC(=O)N1CCC(n2c(SCC(=O)NCc3ccccc3)nc3ccccc3c2=O)CC1 | - | . | . | .
O=C(O)/C=C/S(=O)(=O)c1ccc2ccccc2c1 | - | - | . | .
Cc1ccc(C)c(NC(=O)C2CC3CCC2C3)c1 (configuration not stated) | - | 21 | - | - | CHO-K1 Tl ctr=-;KCNQ1 pot spec=1.6;KCNQ2 pot conf=57;Kir2-1 sel=-;KCNQ2 W236L pot=-
CCCCCCCC(=O)N/N=C/c1ccco1 | - | 11 | - | - | CHO-K1 Tl ctr=0.0;KCNQ1 pot spec=2.6;KCNQ2 pot conf=59;Kir2-1 sel=-;KCNQ2 W236L pot=-
Cc1cc(NC(=O)CCN2C(=O)C3C4C=CC(C4)C3C2=O)ccc1Br (configuration not stated) | - | - | . | .
O=C(COc1ccc([N+](=O)[O-])cc1)Nc1ccc2c(c1)nc1n2CCOC1 | - | - | . | .
C=C1CCN([C@@H](Cc2ccccc2)C(=O)NCc2ccccc2)S(=O)(=O)c2ccccc21 | - | . | . | .
S=C(NCc1ccccc1)NC1CCCc2ccccc21 (configuration not stated) | - | . | - | -
SMILES | KCNQ2 block | KCNQ2 pot | Kir21 confirm | HEK293 Tl flux | others
CCCCn1c(-c2cccs2)nc2oc3ccccc3c(=O)c2c1=O | - | - | . | .
CCOC(=O)C1CCCN(S(=O)(=O)c2ccc3c(c2)N(C)C(=O)CC(=O)N3C)C1 (configuration not stated) | - | - | . | .
N#Cc1nnn(-c2ccc(Cl)cc2)c1N | - | - | . | .
Cc1ccc(C(=O)N2CCN(S(=O)(=O)N3CCCCCC3)CC2)cc1 | - | - | . | .
CC(C)CCn1c(O)c(N=NC(=O)c2ccco2)c2ccccc21 | - | . | . | .
C=CCn1c(COc2ccccc2)nnc1SCc1ccc(C#N)cc1 | - | . | 45.0% | 69.0%
CCCn1cc(NC(=O)c2cc(-c3ccccc3)on2)cn1 | - | 5.7 | - | - | CHO-K1 Tl ctr=24;KCNQ1 pot spec=-;KCNQ2 pot conf=-
COc1cc(/C=C(/NC(=O)c2ccccc2)C(=O)Nc2ccc(O)cc2)c([N+](=O)[O-])cc1OC | - | - | . | .
O=C(COc1ccc2ccccc2c1)NNC(=O)C(=O)Nc1ccccc1 | - | 12 | - | - | CHO-K1 Tl ctr=-;KCNQ1 pot spec=-;KCNQ2 pot conf=-;Kir2-1 sel=-;KCNQ2 W236L pot=-
NC(N)=N/N=C/c1ccc(OCc2ccccc2)c(OCc2ccccc2)c1 | - | . | . | .
CN(C)CCNC(=O)/C(=C/c1ccc(-c2ccc(Cl)cc2)o1)NC(=O)c1ccccc1 | - | . | . | .
Cc1ccc([N+](=O)[O-])cc1NC(=O)C(C)NS(=O)(=O)c1ccc(F)cc1 (configuration not stated) | - | - | . | .
O=C(Cn1ncn2nc(-c3ccccc3)cc2c1=O)NCc1ccccn1 | - | - | . | .
C/C(=N\NC(=O)c1cc2ccccc2cc1O)c1ccccn1 | - | 5.87 | - | 166.5% | CHO-K1 Tl ctr=-;KCNQ1 pot spec=3.0;KCNQ2 pot conf=-;Kir2-1 sel=-
COc1cccc(-c2cc(C(=O)N3CCc4ccccc4C3)[nH]n2)c1 | - | . | . | .
CC1(CCC(=O)N2CCCC(N3CCN(c4cccc(C(F)(F)F)c4)CC3)C2)CC1 (configuration not stated) | - | . | . | .
CC1(C)CC(=O)c2c(O)c(-c3ccccc3)c(=O)n(-c3ccccc3)c2C1 | - | . | . | .
Cc1ccc(NC(=O)CCNC(=O)c2ccc(Br)cc2)cc1S(=O)(=O)N1CCCCCC1 | - | . | . | .
Cc1ccc(NC(=O)CC(O)(C(F)(F)F)C(F)(F)F)c(Br)c1 | - | 8.7 | - | - | CHO-K1 Tl ctr=54;KCNQ1 pot spec=54;KCNQ2 pot conf=31;Kir2-1 sel=-;KCNQ2 W236L pot=-
C/C(=N\NC(=O)c1cc2ccccc2cc1O)c1cc2ccccc2o1 | - | 20.7 | - | 451.5% | CHO-K1 Tl ctr=93.3;KCNQ1 pot spec=-;KCNQ2 pot conf=69.2;Kir2-1 sel=-;KCNQ2 W236L pot=-
O=C(CCNS(=O)(=O)c1ccccc1F)N1CCN(C(c2ccccc2)c2ccccc2)CC1 | - | 16 | - | - | CHO-K1 Tl ctr=-;KCNQ1 pot spec=-;KCNQ2 pot conf=44;Kir2-1 sel=-;KCNQ2 W236L pot=-
COCCN1CCN(Cc2nc(Cc3ccc(OC)c(OC)c3)no2)CC1 | - | - | . | .
COC(=O)CN1C(=O)[C@H]2[C@@H](c3ccc(C)o3)N3C(=O)CN(CC4CC4)C(=O)[C@@]3(C)[C@H]2C1=O | - | - | . | .
CCN(CC)c1ccc(NC(=O)c2ccco2)cc1 | - | - | . | .
Cn1ncc2c(O/N=C(\N)c3ccc(C(C)(C)C)cc3)ncnc21 | - | 6.2 | - | - | CHO-K1 Tl ctr=47;KCNQ1 pot spec=-;KCNQ2 pot conf=6.1;Kir2-1 sel=-;KCNQ2 W236L pot=-
CCCCc1ccc(NC(=O)C2CCCC2)cc1 | - | 7.01 | - | - | CHO-K1 Tl ctr=109.0;KCNQ1 pot spec=-;KCNQ2 pot conf=-;Kir2-1 sel=-;KCNQ2 W236L pot=-
O=C(/C=C/c1cccc2ccccc12)N1CCOCC1 | - | . | . | .
CCN(C(=O)CSc1nnc(COc2cccc(C)c2)o1)c1nc(C)cs1 | - | - | . | .
COc1ccc(Cl)cc1NC(=S)NCCc1ccc(S(N)(=O)=O)cc1 | - | . | . | .
OC1(c2ccc(Br)cc2)CCN(Cc2cccc(Br)c2)CC1 | - | . | 20% | -
